Screening results deposited in PubChem by National Center for Advancing Translational Sciences (NCATS).
Sampled rows, rich in hits. Any-hit rate of the full collection: about 13%.
4-MU autofl – compounds fluorescent in 4-MU spectral region; compound autofluorescence, 340/450 nm, 4-MU equivalents; active compounds read high; 11% of 59,000 active; max dye-equivalent concentration, M; in the data active = max dye-equivalent concentration above about 10 nM; inconclusive = mostly about 1.1 nM to 9.6 nM
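Compounds in 100 mM Tris, pH 8.0, incubated 15 min at room temperature, then fluorescence read at 340 nm excitation/450 nm emission. Signal converted to 4-MU dye-equivalent concentration using an on-plate six-point 4-MU standard curve.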
PK Bst – modulators of Bacillus stearothermophilus pyruvate kinase. purified pyruvate kinase, luminescence ATP production; ribose 5-phosphate activator present at AC10. Potency, µM. 1.2% of 51,000 active. AID 361; in the data active = potency below about 11 µM; inconclusive = mostly about 12 µM to 25 µM;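 the screen sought inhibitors and activators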;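 also: potency is read from the fitted curve at half-maximal effect; scaled between full activation by ribose 5 phosphate and full inhibition by luteolin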
AID923 – qHTS Assay for Allosteric/Competitive Inhibitors of Caspase-1: Spectroscopic Profiling in AFC Spectral Region; Potency, µM (doses to about 57.5 µM), without a hit: at the top dose fluorescence increase, most hits filed as activators; compound fluorescence, AFC spectral region (405/520 nm); 1.1% of 75,000 active; AID 923, 2007; also: potency is read from the fitted curve at half-maximal effect; 0% is about no effect
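Titrations up to 57 uM read every 20 sec for 3 min (405/520 nm) with 50 nM caspase 1 and 5 uM Ac-WEHD-AFC, pH 7.5 HEPES buffer. Fluorescence-vs-time intercept gave baseline, scaled against on-plate AFC standard.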
HADH2 inh – inhibitors of human HADH2 dehydrogenase; 3.4% of 73,000 active; AID 886; Potency, µM (doses to about 57.1 µM), for inactives: at the highest dose activity change, negative = inhibition, usual class: inhibitors; recombinant HADH2, NADH fluorescence, beta-hydroxybutyryl-CoA; also: potency is read from the fitted curve at half-maximal effect; % is scaled to controls: 0 for no effect and ±100 for the full control effect; nearly all actives have a fitted effect of over 60% in size
Target sequence (Q99714 whole entry, looked up, one chain of several): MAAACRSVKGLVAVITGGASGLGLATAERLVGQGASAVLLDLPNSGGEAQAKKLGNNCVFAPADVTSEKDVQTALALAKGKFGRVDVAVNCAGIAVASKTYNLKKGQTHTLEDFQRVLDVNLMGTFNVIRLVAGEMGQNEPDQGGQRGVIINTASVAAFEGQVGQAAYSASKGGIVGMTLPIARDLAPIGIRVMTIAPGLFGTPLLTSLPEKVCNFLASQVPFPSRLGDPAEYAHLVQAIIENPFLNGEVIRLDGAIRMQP
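Activity measured as NADH fluorescence gain (360/450 nm), taken as the change between first and last reads of a 4-min kinetic run. Conditions: pH 9.0 Tris buffer, 20 nM E. coli-expressed His-tagged enzyme, 1 mM NAD+, 90 uM beta-hydroxybutyryl-CoA; 15-min compound preincubation.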
A350 autofl – A350 region autofluorescence; Compound autofluorescence, 340/450 nm, Alexa 350 dye-equivalents; active compounds read high; max dye-equivalent concentration, M; 11% of 59,000 active; AID 590; in the data active = max dye-equivalent concentration above about 10 nM; inconclusive = mostly about 1.1 nM to 9.6 nM
HSD17B inh – blocks hydroxysteroid 17-beta dehydrogenase activity | Q99714 | recombinant HSD17B10, NADH fluorescence kinetic | Potency, µM (highest dose often 57.1 µM), for inactives: top-dose activity change, negative = inhibition, usual class: inhibitors | 7.6% of 75,000 active | AID 893;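 also: the protocol describes HADH2 (HSD17B10) and not the HSD17B4 of the title; potency is read from the fitted curve at half-maximal effect; % is scaled to controls: 0 for no effect and ±100 for the full control effect; nearly all actives have a fitted effect of over 70% in size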
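Enzyme plus compound, 15 min room temperature; substrate mix added (NAD+ 1 mM, beta-hydroxybutyryl-CoA 90 uM final); plates read kinetically for NADH fluorescence. HADH2 was His-tagged, E. coli-derived, 20 nM.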
* marks the source's active call; other numbers are inactive results; i = inactive; ? = inconclusive; · = no result shown; [ ] = dose if it differs, or a comment. Unless noted, calls follow the shape of the dose curve; as a rule, active = well fitted curve in the direction sought with a large enough effect; inconclusive = small, poorly fitted or top-dose-only effect, or another doubt; inactive = no such curve, though single readings can be large; an effect the other way counts as inactive or inconclusive.

SMILES	4-MU autofl	PK Bst	AID923	HADH2 inh	A350 autofl	HSD17B inh
CC(=O)NCCNc1ncnc2ccc(-c3cccc(NS(C)(=O)=O)c3)cc12	i	·	3%	4%	i	14%
Cc1nc2[nH]c(=O)c3c(n2n1)NC1=C(C(=O)CC(C)(C)C1)C3c1ccc(F)cc1 (centres undefined)	3.5e-07M*	>57	-3%	7%	3.8e-07M*	32µM*
CCOC(=O)C1CCCN(C(=O)CCC(=O)Nc2ccc3nc(N4CCOCC4)cc(C)c3c2)C1 (centres undefined)	1.2e-06M*	>57	0%	20µM*	1e-06M*	25µM*
Cn1c(N)c(C(=O)COC(=O)c2cc(-c3ccco3)nc3ccccc23)c(=O)n(C)c1=O	·	·	19%	·	·	4µM*
O=C1O/C(=C\Br)CC[C@@H]1c1cccc2ccccc12	i	·	-4%	?	i	16µM*
CCC(C)[C@@H](NC(=O)OC(C)(C)C)c1nnc(S(=O)(=O)Cc2cccc(C)c2)o1 (some centres undefined)	i	>57	1%	2.5µM*	i	-5%
CC(=O)C1=C(C)Nc2cc(C(F)(F)F)ccc2S1	·	·	-1%	25µM*	·	-1%
COc1ccc2ccccc2c1/C=C\C(=O)c1ccccc1	i	·	6%[11.5 µM]	-5%[11.4 µM]	i	-2%[11.4 µM]
Cc1ccc(O)c(CC(C)C)n1	i	>57	-1%	-26%	?	25µM*
CC(=O)Nc1ccc(-c2nc3ccc(Cl)cc3[nH]2)cc1	·	·	-2%	·	·	20µM*
Cc1cc(C(=O)CSc2nnc(Cc3ccccc3)o2)c(C)n1Cc1ccc2c(c1)OCO2	i	>57	0%	-10%	i	25µM*
Cc1nc(NC2CCCCC2)c2nc(-c3ccccc3)n(CC3CCN(C)CC3)c2n1	·	·	2%	60%	·	25µM*
CC1OC(OCC2OC(Oc3c(-c4ccc(OCCO)c(OCCO)c4)oc4cc(OCCO)cc(O)c4c3=O)C(O)C(O)C2O)[C@@H](O)C(O)C1O (some centres undefined)	·	·	-5%	·	·	-5%
CN(C)CCCN1C(=O)c2oc3ccccc3c(=O)c2C1c1cccs1 (centres undefined)	2.3e-08M*	>57	8%	5%	3e-08M*	-20%
CC(C)Cc1nc2oc3c(NCC4CCCO4)ncnc3c2c2c1CCC2 (centres undefined)	i	>57	2%	26%	i	6.3µM*
CC(=O)OC[C@@H]1O[C@@H](O/N=C2/C[C@@H](O)[C@@H](O)[C@@H]3[C@@H]4C(=O)N([C@@H](C)c5ccccc5)C(=O)[C@H]4CC[C@@H]23)[C@H](OC(C)=O)[C@H](OC(C)=O)[C@@H]1OC(C)=O	·	·	-2%[11.5 µM]	-1%[11.4 µM]	·	5%[11.4 µM]
c1ccc(-c2cn3c4c(sc3n2)CCCC4)cc1	i	0.33*	1%	-4%	?	5%
CC(=O)Nc1c(Cl)n(C(C)=O)c2ccccc12	·	·	1%	-11%	·	5%
C[C@@]12C=CC(=O)C=C1CC[C@@H]1C2=CC[C@]2(C)[C@@H]1CC[C@H]2C(=O)CN1CCN(c2cc(N3CCCC3)nc(N3CCCC3)n2)CC1	i	·	-3%	8%	i	-7%
CN1CCN(CN2C(=O)C3C4C=CC(C3C2=O)C2C3C(=O)N(CN5CCN(C)CC5)C(=O)C3C42)CC1 (centres undefined)	i	·	1%[11.5 µM]	-9%[11.4 µM]	i	7%[11.4 µM]
O=C1c2oc3ccc(Cl)cc3c(=O)c2C(c2cccnc2)N1Cc1ccco1 (centres undefined)	1.1e-08M*	·	3%	?	1.1e-08M*	-16%
Cc1ccc(Nc2nc(OC(C(F)(F)F)C(F)(F)F)nc(N3CCOCC3)n2)cc1	·	·	-1%	11%	·	1%
CC(C)[C@H](Nc1ncnc2nc[nH]c12)C(=O)O	i	·	2%[11.5 µM]	-2%[11.4 µM]	i	4%[11.4 µM]
CN(C)c1ccc(C(=C2C=CC(=[N+](C)C)C=C2)c2c(O)c(S(=O)(=O)O)cc3cc(S(=O)(=O)O)ccc23)cc1	i	·	0%[11.5 µM]	-3%[11.4 µM]	?	-20%[11.4 µM]
CCc1cc2c(NCC(=O)O)ncnc2s1	i	>57	1%	10%	i	9%
SMILES	4-MU autofl	PK Bst	AID923	HADH2 inh	A350 autofl	HSD17B inh
O=C(Nc1cccc2cccnc12)c1ccc(Br)o1	i	>57	1%	14%	i	-4%
O=C(c1coc(=O)c(Br)c1)N1CCOCC1	1.2e-06M*	>26	·	·	1.3e-06M*	·
O=C(O)c1nc2cc(Cl)c(Cl)cc2[nH]c1=O	·	·	1%	·	·	-1%
CN1CCc2c(cc(O)c(O)c2Cl)[C@H](c2cccc(Cl)c2)C1	i	·	0%	1µM*	i	25µM*
COc1ccc(-c2nc3ccccc3c(=O)n2CCN2CCOCC2)cc1	i	>57	-1%	-22%	i	7%
Cn1c(=O)c2[nH]c([C@@H]3CC(=O)C[C@H](c4nc5c([nH]4)c(=O)n(C)c(=O)n5C)N3)nc2n(C)c1=O	?	·	1%[11.5 µM]	10%[11.4 µM]	?	5%[11.4 µM]
COC1=Cc2c(ccc3ccc(=O)oc23)OC1(C)C	·	·	-1%	-1%	·	3%
Oc1cc(O)cc(/C=C\c2ccc(O)c(O)c2)c1	1.7e-08M*	·	10%	2µM*	1.6e-08M*	32µM*
Cc1ccc(C)c(CSc2nnc(-c3cccnc3)o2)c1	i	>57	0%	0%	i	5%
Cc1cc(=O)oc2cc(O)c(O)cc12	·	·	-5%	·	·	16µM*
COc1ccc(-c2cc(C(=O)Nc3ccc(C)cc3)no2)cc1	i	>57	2%	-2%	i	13µM*
COc1cc(C)c(C)cc1S(=O)(=O)N1CCN(Cc2ccc3c(c2)OCO3)CC1	1.1e-08M*	>57	3%	2%	1e-08M*	-22%
COc1ccc(-c2csc(NC(=O)c3cc(C)on3)c2C#N)cc1OC	1.4e-08M*	>57	5%	-22%	1.3e-08M*	-6%
CC(=O)OC1CC(OC(C)=O)[C@]2(C)C(CC(=O)[C@]3(C)C2CC[C@@]2(C)C(C(=O)O)OC(=O)C4OC423)C1(C)C (some centres undefined)	·	·	0%	·	·	9%
COCC(=O)N1CCC2(CC1)CN(C(=O)Nc1ccccc1)C2	i	·	3%	-9%	i	6%
CC(=O)NCCNc1nc(-c2cccc(NS(C)(=O)=O)c2)nc2ccccc12	i	·	1%	-11%	i	3%
COc1ccc2c(OC)c3ccoc3nc2c1OC	1.6e-08M*	·	-3%	?	1.7e-08M*	13µM*
CC12C=C(/C=C/CCc3ccco3)C(C)(C1)C(CCc1ccco1)CC2=O (centres undefined)	·	·	10%[11.5 µM]	?	·	4µM*
